Test [1] in a line: qHTS assay for small molecules that induce genotoxicity in human embryonic kidney cells expressing luciferase-tagged ATAD5 (AID 651632). Note: nearly all actives have a fitted effect of over 15% in size. An outline of the steps:
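Reporter cells (HEK293T) express luciferase-tagged ATAD5, a protein that accumulates after DNA damage. Treat 16 hr at 37C/5% CO2, add Amplite, wait 30 min at RT, and read luminescence.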
In general terms: Quantitative high-throughput screening tests each substance at several concentrations.

Test [2] in a line: qHTS assay for small molecule agonists of the p53 signaling pathway - cell viability (AID 651633; calls by dose curve;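 note: p53RE-bla HCT reporter cells with a stable beta-lactamase p53 reporter; series mostly up to about 83 µM; nearly all actives have a fitted effect of over 30% in size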). The gist of the method:
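p53RE-bla cells, seeded at 4,000 per well and rested 5 h at 37 C/5% CO2, received compounds in DMSO for 16 h at 37 C. CellTiter-Glo was then added, and luminescence was read after 30 min at room temperature to gauge cytotoxicity.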

Test [3] in a line: qHTS assay for small molecule disruptors of the mitochondrial membrane potential - cell viability (AID 720634; calls by dose curve;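 note: human HepG2 liver cancer cells; series mostly up to about 83 µM; nearly all actives have a fitted effect of over 20% in size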). An outline of the steps:
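Measuring cytotoxicity alongside mitochondrial potential, the screen quantified ATP by luminescence in HepG2 cells after 1 hr compound incubation and a 30 min room-temperature CellTiter-Glo step.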

Test [4] in a line: qHTS assay to test for compound auto fluorescence at 590 nm (red) in HepG2 cells (AID 720674). The gist of the method:
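Compound auto-fluorescence is scored relative to Rose Bengal sodium, measured at 540/590 nm in live HepG2 cultures after 1 hr compound contact (37 C, 5% CO2).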

The nature of test [5]: qHTS assay to test for compound auto fluorescence at 535 nm (green) in HepG2 cells (AID 720675).
The nature of test [6]: qHTS assay to test for compound auto fluorescence at 590 nm (red) in HEK293 cells (AID 720679). The gist of the method: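 HEK293 cells (2,000/well, medium with 10% dialyzed FBS) attached for 4-5 hr at 37C, received 23 nL compound and were incubated overnight at 37C, 5% CO2. Red fluorescence was then read at 540/590nm Ex/Em, referenced to Rose Bengal sodium.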
Test [7] in a line: qHTS assay to test for compound auto fluorescence at 535 nm (green) in HEK293 cells (AID 720680).
Test [8] in a line: qHTS assay to test for compound auto fluorescence at 460 nm (blue) in HEK293 cell free culture (AID 720681). The gist of the method:
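Test compounds were pinned into cell-free culture medium (DMEM with 10% FBS) and fluorescence was read directly at Ex/Em 405/460 nm. Signals were expressed as fluorescence equivalents of triamterene, with DMSO vehicle as control.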

Test [9] can be described thus: qHTS assay to test for compound auto fluorescence at 535 nm (green) in HEK293 cell free culture (AID 720682). The gist of the method: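 Green-channel intensity (Ex/Em 485/535 nm) was recorded from compound-treated wells containing only DMEM with 10% FBS. Fluorescein provided the equivalency standard.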
Test [10] can be described thus: qHTS assay to test for compound auto fluorescence at 590 nm (red) in HEK293 cell free culture (AID 720683). An outline of the steps: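 Tox21 10K library compounds were pinned into cell-free DMEM with 10% FBS and fluorescence was read at excitation 540 nm. Activity is expressed as Rose Bengal sodium equivalency.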
Test [11] is described as follows: qHTS assay to test for compound auto fluorescence at 590 nm (red) in HepG2 cell free culture (AID 720684). An outline of the steps:
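Measured in medium alone (MEM containing 10% FBS) following pintool addition of compound; emission at 590 nm with 540 nm excitation, referenced to Rose Bengal sodium.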

Test [12] can be described thus: qHTS assay to test for compound auto fluorescence at 460 nm (blue) in HepG2 cell free culture (AID 720685). The gist of the method:
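Compound (23 nL) or DMSO pinned into cell-free MEM with 10% FBS; blue fluorescence read at 405/460 nm excitation/emission, expressed as auto-fluorescence equivalency to triamterene.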

A short description of test [13]: qHTS assay to test for compound auto fluorescence at 535 nm (green) in HepG2 cell free culture (AID 720686).
Test [14] can be described thus: qHTS assay for small molecule disruptors of the mitochondrial membrane potential (AID 720635). The gist of the method:
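HepG2 cells (2,000/well) attached overnight at 37C, then took compound for 1 hr at 37C, 5% CO2. Mito-MPS dye was added for 30 min; fluorescence was read at 490/535 nm (monomers) and 540/590 nm (aggregates).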

In test [15] the target is Glucocorticoid receptor (Homo sapiens) (UniProt P04150). In words: qHTS assay to identify small molecule agonists of the glucocorticoid receptor (GR) signaling pathway (AID 720691; active = well fitted activation curve with a large enough effect in the signal ratio in the repeat runs, not every such curve was filed as active; the % refers to the signal ratio). An outline of the steps: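 Reporter read-out: fluorescence intensity following 2 h room-temperature LiveBLAzer B/G FRET substrate loading. Prior step: GR-bla HeLa cells held 4 h, then treated 18 h at 37 C.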
Sequence of Glucocorticoid receptor (Homo sapiens) (P04150 whole entry, looked up): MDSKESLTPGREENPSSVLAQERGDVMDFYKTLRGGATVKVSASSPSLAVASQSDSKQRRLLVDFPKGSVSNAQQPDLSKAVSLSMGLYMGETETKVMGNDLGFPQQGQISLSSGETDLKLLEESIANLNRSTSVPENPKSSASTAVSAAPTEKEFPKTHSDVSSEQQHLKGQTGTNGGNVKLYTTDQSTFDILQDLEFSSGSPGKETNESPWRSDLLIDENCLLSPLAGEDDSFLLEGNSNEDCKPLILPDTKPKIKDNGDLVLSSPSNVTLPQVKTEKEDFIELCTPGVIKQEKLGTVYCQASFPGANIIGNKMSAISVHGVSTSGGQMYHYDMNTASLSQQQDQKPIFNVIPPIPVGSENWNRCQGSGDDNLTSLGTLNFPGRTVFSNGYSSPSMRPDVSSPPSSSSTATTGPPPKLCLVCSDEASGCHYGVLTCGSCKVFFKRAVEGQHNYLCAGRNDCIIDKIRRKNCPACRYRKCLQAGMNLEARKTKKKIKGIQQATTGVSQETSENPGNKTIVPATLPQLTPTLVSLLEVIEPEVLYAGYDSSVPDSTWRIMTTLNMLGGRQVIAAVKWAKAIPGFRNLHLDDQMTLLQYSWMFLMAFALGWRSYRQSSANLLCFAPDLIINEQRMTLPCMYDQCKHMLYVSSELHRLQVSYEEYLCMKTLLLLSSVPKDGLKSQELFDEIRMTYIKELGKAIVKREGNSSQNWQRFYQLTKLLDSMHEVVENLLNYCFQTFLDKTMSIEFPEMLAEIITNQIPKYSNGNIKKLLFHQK

For test [16] the target is unchanged. Description: qHTS assay to identify small molecule antagonists of the glucocorticoid receptor (GR) signaling pathway (AID 720692; active = well fitted inhibition curve with a large enough effect in the signal ratio in the repeat runs, not every such curve was filed as active; the % refers to the signal ratio). The gist of the method:
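Dexamethasone (5 nM final) stimulated a stably integrated GRE-beta-lactamase reporter in HeLa cells during 18 h co-incubation with compounds; signal was quantified as fluorescence intensity of B/G FRET substrate after 2 h.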

The nature of test [17]: qHTS assay to test for compound auto fluorescence at 460 nm (blue) in HEK293 cells (AID 720678). An outline of the steps: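 HEK293 cells (2,000 per well, medium with 10% dialyzed FBS) attached for 4-5 hr at 37C, then received compound and stood overnight at 37C, 5% CO2. Blue fluorescence was read at Ex/Em 405/460 nm and expressed relative to triamterene.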
Test [18] is described as follows: qHTS assay to test for compound auto fluorescence at 460 nm (blue) in HepG2 cells (AID 720687). An outline of the steps:
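Cells (2,000/well in MEM with 10% FBS) attached overnight at 37 C, then were exposed to compound or DMSO for 1 hr at 37 C, 5% CO2. Fluorescence read at Ex/Em 405/460 nm, expressed as triamterene-equivalent signal.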

Test [19] can be described thus: qHTS assay for small molecules that induce genotoxicity in human embryonic kidney cells expressing luciferase-tagged ATAD5 - cell viability (AID 651634; calls by dose curve; note: nearly all actives have a fitted effect of over 25% in size; note: potency is the fitted concentration of half-maximal effect). The gist of the method:
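Seeding of 2,000 HEK293T ATAD5-luciferase cells per well preceded pin-tool compound transfer. Plates sat 15.5 hr at 37C under 5% CO2, then fluorescence was read after 30 min with CellTiter-Fluor.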

The values that follow come from PubChem BioAssay (Tox21).

Structures are written as SMILES. Unmarked numbers belong to inactive results. Results filed as inconclusive are left out. Calls of active or inactive are those of the source. Unless noted, calls come from the whole dose curve; as a rule, active = well fitted curve in the direction sought with a large enough effect in the repeat runs; inconclusive = weak or mixed curves; inactive = no such curve, though single readings can be large; an effect the other way counts as inactive or inconclusive.
% is set by controls: 0 for no effect and ±100 for the full control effect.

Regarding `CC[C@@H](CO)NC(=O)[C@@H]1C=C2c3cccc4c3c(cn4C)C[C@H]2N(C)C1`, the call in [1], in test [4], in [5], in test [6], in test [7] and in [8] was inactive. Besides, the result in test [9], in test [10], in test [11], in test [12] and in test [13] was inactive. Further, the Potency result in test [2] and in test [3] was “inactive” in each case.

For `C[C@@H](N)[C@@H](O)c1ccccc1`, the Potency entry in test [3], in test [14], in test [15] and in [16] was “inactive” throughout. For the same compound, the fluorescence, relative to Rose Bengal in test [4] is -0.248% [at 18.6 µM]. Also, the fluorescence, % of fluorescein control in test [5] was -0.0859% [at 18.6 µM]; in test [13], 0.0244% [at 18.6 µM]. Moreover, the fluorescence, % of fluorescent control in [6] is -0.083% [at 18.6 µM]; in test [8] it was -0.0641% [at 18.6 µM]; in test [10], 0.0965% [at 18.6 µM]; in [12] it was -0.105% [at 18.6 µM]. In [7], the fluorescence, % of fluorescein is 0.072% [at 18.6 µM]. In addition, the activity change in test [9] was -0.0136% [at 18.6 µM]. The fluorescence, % of Rose Bengal in [11] is 0.843% [at 18.6 µM].

As to `CC(=O)CN(CC(C)=O)N=O`, the compound was classed as inactive in test [1], in test [4], in test [5], in [17], in [6] and in test [7]. Moreover, the result in test [8], in test [9], in [10], in [11], in [12] and in [13] was inactive. Besides, the compound was classed as inactive in [18]. In addition, the Potency entry in test [2], in [3] and in test [15] was “inactive” throughout.

`Cc1ccc(S(=O)(=O)N[C@@H](CCCCN)C(=O)CCl)cc1`: the Potency in [19] is 29.8 µM (active). For the same compound, the Potency result in test [3] and in test [15] was “inactive” each time. Further, the call in test [4], in test [5], in test [17], in [6], in test [7] and in test [8] was inactive. Moreover, the compound was classed as inactive in test [9], in test [11], in test [12] and in test [13].

For the compound `CN(C)CCN(C)C`, the compound was called inactive in test [1], in test [4], in test [5], in test [17], in test [6] and in [7]. In addition, the call in test [8], in test [9], in test [10], in test [12], in test [13] and in test [18] was inactive. For the same compound, the Potency result in [3] and in test [15] was “inactive” in each case.

`CCOC(=O)CCl`: the Potency result in test [2], in [19], in [3], in test [15] and in [16] was “inactive” throughout. For the same compound, the result in test [4], in [5], in test [17], in test [6], in test [7] and in test [8] was inactive. Besides, the outcome in test [9], in [10], in [11], in [12], in test [13] and in [18] was inactive.

On to `NC(=O)CS(=O)C(c1ccccc1)c1ccccc1` (configuration not stated), for which the Potency entry in test [2], in test [19], in test [3], in [15] and in test [16] was “inactive” throughout. The outcome in test [4], in [5], in test [17], in test [6], in [7] and in [8] was inactive. Moreover, the outcome in test [9], in [10], in test [11], in [12] and in [18] was inactive.

Take `[O-][Br+2]([O-])O`: the outcome in test [1], in test [4], in test [5], in test [17], in test [6] and in test [7] was inactive. Further, the outcome in [8], in test [9], in test [11], in [12] and in test [18] was inactive. Besides, the Potency entry in test [2], in test [3] and in test [15] was “inactive” each time.

Take `Brc1c(Br)c(Br)c(Br)c(Br)c1Br`: the activity change, negative = cytotoxicity is 9.67% [at 8.08 µM] in test [2] and 4.11% [at 8.08 µM] in [3]. The fluorescence, relative to Rose Bengal in [4] was 0.167% [at 3.72 µM]. Also, the fluorescence, % of fluorescein control was 0.0147% [at 3.72 µM] in [5] and 0.0083% [at 3.72 µM] in [13]. Besides, the fluorescence, % of triamterene in [17] is 0.185% [at 3.72 µM]. Besides, the fluorescence, % of fluorescent control was -0.438% [at 3.72 µM] in test [6], 0.241% [at 3.72 µM] in test [8], -0.398% [at 3.72 µM] in test [10] and 0.0001% [at 3.72 µM] in test [12]. For the same compound, the fluorescence, % of fluorescein in test [7] was -0.0363% [at 3.72 µM]. In test [9], the activity change was 0.039% [at 3.72 µM]. Also, the fluorescence, % of Rose Bengal in [11] was 0.0791% [at 3.72 µM]. Besides, the activation in test [15] is 0.883% [at 6.9 µM]. Also, the activity change, negative = inhibition in test [16] is 4.46% [at 7.04 µM].
